Sampled rows, rich in hits. Any-hit rate of the full collection: about 2.8%.
Pol eta inh-1: blocks human DNA polymerase eta activity; Q9Y253; recombinant Pol eta, fluorescent DNA replication assay; Potency, µM (top dose mostly 114 µM), hits mostly inhibitors; 1.2% of 390,000 active
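Pol eta (10 nM) was preincubated with compounds for 15 min at room temperature, after which fluorescent replication substrate (50 nM final) was added to start the reaction. Fluorescence was read kinetically at 0 and 10 min.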
Pol iota inh: inhibitors of human DNA polymerase iota. Pol iota fluorescent replication assay, 10 min. Potency, µM (series often up to 115 µM), usual class: inhibitors. Q9UNA4. 1% of 390,000 active
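Fluorescent replication assay read twice, at 0 min and 10 min after adding 50 nM (final) substrate. Enzyme (10 nM) and compounds were first incubated 15 min at room temperature; enzyme-free buffer wells were negative controls.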
Pol beta inh: DNA polymerase beta (human) inhibition; P06746; Pol beta primer extension/strand displacement, fluorescence kinetic; Potency, µM (doses to about 114 µM), actives largely listed as inhibitors; 1.3% of 340,000 active
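Pol beta (10 nM) and compounds were preincubated 15 min at room temperature, then 50 nM substrate (final) started primer extension/strand displacement. Reads were taken at 0 and 10 min; concentration-response data were fitted to a four-parameter Hill equation.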
WRN helicase inh: blocks human WRN helicase. Q14191. 0.46% of 360,000 active. WRN helicase unwinding, fluorescent forked duplex, kinetic. Potency, µM (highest dose often 114 µM), usual class: inhibitors; further: nearly all actives have a fitted effect of over 55% in size
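Primary qHTS, 1536-well format. 20 nM WRN + compound, 15 min RT; start with 100 nM forked fluorophore/quencher duplex, 2 mM ATP (final); kinetic read ex 525/em 598 nm.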
Pol kappa inh-1: DNA polymerase kappa (human) inhibition. Q9UBT6. purified Pol kappa, fluorescent DNA synthesis assay, 10 min. Potency, µM (doses to about 107 µM), hits mostly inhibitors. 0.53% of 400,000 active
Target sequence (Q9UBT6 whole entry, looked up): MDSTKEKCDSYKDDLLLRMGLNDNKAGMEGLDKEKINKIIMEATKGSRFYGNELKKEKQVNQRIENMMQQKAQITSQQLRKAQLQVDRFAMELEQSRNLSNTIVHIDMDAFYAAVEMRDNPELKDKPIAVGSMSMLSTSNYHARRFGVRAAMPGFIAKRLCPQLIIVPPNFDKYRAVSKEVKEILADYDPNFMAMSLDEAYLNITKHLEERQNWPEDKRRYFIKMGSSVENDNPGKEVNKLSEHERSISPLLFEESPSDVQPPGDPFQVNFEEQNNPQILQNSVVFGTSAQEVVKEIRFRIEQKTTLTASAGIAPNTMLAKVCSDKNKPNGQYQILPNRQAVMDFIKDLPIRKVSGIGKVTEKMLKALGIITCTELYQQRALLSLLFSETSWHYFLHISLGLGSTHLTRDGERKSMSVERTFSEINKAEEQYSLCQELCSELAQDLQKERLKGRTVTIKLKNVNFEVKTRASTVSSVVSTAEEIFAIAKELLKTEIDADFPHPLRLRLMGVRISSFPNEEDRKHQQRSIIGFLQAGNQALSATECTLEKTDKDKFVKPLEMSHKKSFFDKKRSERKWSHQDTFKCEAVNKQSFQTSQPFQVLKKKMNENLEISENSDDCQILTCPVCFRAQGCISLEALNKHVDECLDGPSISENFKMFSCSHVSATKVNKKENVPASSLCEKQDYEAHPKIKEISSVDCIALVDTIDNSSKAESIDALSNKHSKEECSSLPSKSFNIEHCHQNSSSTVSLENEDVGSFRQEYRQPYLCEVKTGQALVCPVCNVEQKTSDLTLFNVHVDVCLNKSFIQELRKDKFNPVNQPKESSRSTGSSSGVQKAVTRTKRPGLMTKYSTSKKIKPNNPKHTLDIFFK
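Here, compound and 10 nM enzyme are combined for 15 min at room temperature; adding 50 nM substrate (final) starts DNA synthesis, tracked by fluorescence at 0 and 10 min against buffer-only wells.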
PI5P4Ka inh: blocks human PI5P4K alpha kinase activity | AID 652105 | max response, % | 1.2% of 330,000 active | PI5P4Kalpha enzyme, ADP-Glo luminescence, 60 min; stronger effect = lower value; active means max response of -50% or lower; inconclusive means between -30% and -50%; inactive means -30% or higher; further: value at the top dose of about 77 µM
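PI5P4Kalpha ADP-Glo assay; 5 microM ATP final; 60 min RT reaction; HEPES pH 7.4/EGTA/CHAPS, 5% DMSO; controls lacking substrate or enzyme; luminescent end-point.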
TbPGK inh: blocks T. brucei phosphoglycerate kinase | shares compounds with Pol kappa inh-1 | TbPGK coupled GAPDH assay, Kinase-Glo luminescence | Potency, µM (series often up to 57.5 µM), most hits filed as inhibitors | 79% of 500 active; further: nearly all actives have a fitted effect of over 65% in size
POLI cherry-pick: Confirm cherry-picked inhibitors of human polymerase iota; shares compounds with Pol kappa inh-1; Pol iota primer extension, TAMRA/BHQ fluorescence; Potency, µM, most hits filed as inhibitors; 77% of 1,500 active; AID 720496
GALK inh confirm: galactokinase (human) inhibition, confirmation; shares compounds with Pol eta inh-1; purified GALK, Kinase-Glo ATP depletion luminescence; Potency, µM (highest dose often 115 µM), most hits filed as inhibitors; 70% of 150 active; AID 2015
GALK redox cs: redox cycling activity in phenol red-HRP assay | 40% of 150 active | Potency, µM (doses to about 115 µM), hits mostly inhibitors | shares compounds with Pol eta inh-1 | Phenol red-HRP H2O2 redox cycling, absorbance 600 nm | AID 2035
HEK293 viability: HEK-293 cytotoxicity, GALK inhibitor secondary; shares compounds with Pol eta inh-1; HEK-293 viability, ATP luminescence (CellTiter-Glo), 24/48 h; Potency, µM (top dose mostly 46.1 µM), most hits filed as inhibitors; 10% of 170 active
Pol kappa inh-2: Pol kappa (human) inhibition, cherry-pick confirmation; shares compounds with Pol eta inh-1; purified Pol-kappa, fluorescent strand-displacement substrate; Potency, µM, actives largely listed as inhibitors; 76% of 920 active
Pol eta inh-2: confirmation of human DNA polymerase eta inhibitors; shares compounds with Pol eta inh-1; Potency, µM, actives largely listed as inhibitors; 64% of 2,600 active; Pol eta primer extension, TAMRA/BHQ fluorescence, 10 min
A number is an active result; 0 = inactive; ? = inconclusive; - = no result given; [ ] = remark or other dose. Unless noted, the call rests on the fitted dose curve; in most records, active means well fitted curve in the direction sought with a large enough effect; inconclusive means small, poorly fitted or top-dose-only effect, or another doubt; inactive means no such curve, though single readings can be large; an effect the other way counts as inactive or inconclusive.

SMILES	Pol eta inh-1	Pol iota inh	Pol beta inh	WRN helicase inh	Pol kappa inh-1	PI5P4Ka inh	POLI cherry-pick	Pol eta inh-2	others
CCNc1nc(NCC)n2c(SCC(=O)Nc3ccc(F)cc3)nnc2n1	14µM	20µM	-	?	?	0	-	67	Pol kappa inh-2=60
CC1=NN(c2ccc(C(=O)O)c(N)c2)C(=O)C1	22.4µM	1.26µM	10µM	0	89.1µM	0	59.7	33.8
CC(C)c1ccc(NS(=O)(=O)c2ccc3[nH]cc(C(=O)NC4CCCCC4)c(=O)c3c2)cc1	35µM	?	25µM	-	?	-	-	76	Pol kappa inh-2=19
CN1CCc2nc3sc(C(=O)c4ccc(F)cc4)c(N)c3cc2C1	0	0	0	-	0	-	-	-
C[n+]1cccc2c(Br)ccc([O-])c21	20µM	?	28µM	0[11.6 µM]	0	0	19	24	GALK inh confirm=47µM;GALK redox cs=21µM;HEK293 viability=0
CN(C)c1ccc2cc(S(=O)(=O)O)cc(O)c2c1	10µM	?	-	?	32µM	?	?	19
COC(=O)c1c(C)cc(OC)cc1O	-	-	-	-	0	-	-	-
O=C(CSc1nc2ccccc2o1)N/N=C/c1ccccc1	0	0	0	0	0	0	-	-
N#C/C(=C\c1coc2ccc(O)cc2c1=O)C(=O)Nc1nc2ccccc2s1	3.5µM	?	?	56µM	2.8µM	-101	-	-	GALK inh confirm=33µM;GALK redox cs=0;HEK293 viability=?
O=c1cc(-c2ccc([N+](=O)[O-])cc2)nc2cc(-c3ccc(F)cc3)[nH]n12	20µM	?	0	?	0	0	-	67
CCOc1ccc(C(=O)Oc2c(Sc3ccccc3)c(C)nn2C(C)(C)C)cc1OCC	0	0	?	-	0	-	-	-
COc1ccc2c(c1)c(=O)oc1cc(OCC(=O)N3CCc4ccccc4C3)ccc12	89.1µM	?	11.2µM	?	?	-	33.6	75.7	TbPGK inh=3.26µM;Pol kappa inh-2=8.44
Cc1nn2c(C)c(C(=O)NC(C)(C)C)cnc2c1-c1ccc(F)cc1	0	0	0	-	0	-	-	-
Cc1ccc(S(=O)(=O)Nc2ccccc2C(=O)Nc2nc(-c3ccc(F)cc3)cs2)cc1	89µM	?	0	?	?	0	-	?
O=C(/C=C/c1ccc([N+](=O)[O-])cc1)c1ccco1	0	?	0	0	0	0	-	-
Cc1csc(N=Cc2ccc([N+](=O)[O-])o2)n1	18µM	-	-	?	-	-82	-	?

High-throughput results as filed in PubChem.
